# Rtt109 HAT inh: inhibitors of Candida albicans Rtt109/Vps75 histone acetyltransferase; inhibition, % at 34.9 µM; Q5AAJ8; 0.16% of 330,000 active; purified Rtt109/Vps75, ThioGlo CoA-SH fluorescence, 4 h; AID 540336;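 active = inhibition of at least 50% in every replicate; inconclusive = best replicate reaches 50% inhibition but some replicates fall short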
# dFosB act: enhances mouse delta FosB homodimer DNA binding. activation, % at 25 µM. purified delta FosB, TAMRA-CDK5 oligo fluorescence polarization; percent of positive-control signal above neutral wells. P13346. AID 493131. 0.99% of 340,000 active;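 active = mean activation above about 17%, with every replicate also reaching it, limit read from the data, passing the limit was not always enough; inconclusive = only one of the two conditions met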
# Target sequence (P13346 whole entry, looked up): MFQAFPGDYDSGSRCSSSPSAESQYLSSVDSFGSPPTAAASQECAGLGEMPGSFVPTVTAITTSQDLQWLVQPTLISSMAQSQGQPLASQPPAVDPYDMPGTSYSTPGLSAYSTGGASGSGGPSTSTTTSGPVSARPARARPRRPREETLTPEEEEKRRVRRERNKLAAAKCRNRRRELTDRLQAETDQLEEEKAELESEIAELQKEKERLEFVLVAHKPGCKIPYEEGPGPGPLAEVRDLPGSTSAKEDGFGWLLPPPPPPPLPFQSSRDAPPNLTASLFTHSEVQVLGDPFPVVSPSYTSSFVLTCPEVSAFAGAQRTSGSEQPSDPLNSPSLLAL
# CDK5 inh: inhibitors of human CDK5/p35 kinase; inhibition, % at 10 µM; 0.01% of 330,000 active; AID 488839; Q00535+Q15078; Recombinant CDK5/p35, ADP-Glo luminescence, 60 min;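 active = highest replicate inhibition of at least 50% and at least 75% of replicates reaching 50%; inconclusive = only one of the two criteria met; inactive = both criteria failed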
# esBAF inh: blocks esBAF chromatin remodeling in mouse ES cells; Bmi1-luciferase knock-in reporter, 24 h; 100% = twice the neutral-well signal; reporter increase, % at 12.5 µM; 2% of 350,000 active; in the data active = activation above about 40%; inconclusive = no clear call, values can overlap the other calls;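 note: a rise in the Bmi1 reporter signal indicates esBAF inhibition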
# Dyrk1A ADPGlo: blocks rat Dyrk1A kinase activity; ADP-Glo luminescence, NFATc1 peptide; inhibition, % at 12.5 µM; 0.43% of 310,000 active; Q63470; in the data active = inhibition above about 50%
# SMARCA2 act: SMARCA2 function activation, primary screen; MG213 cells, MMTV-luciferase reporter, dexamethasone, overnight; AID 652017; activation, % at 9.1 µM; 1% of 370,000 active; in the data active = activation above about 7.8%
# ADP-Glo artifact: counter-screen for Dyrk1A inhibitors: ADP-Glo luciferase artifacts; shares compounds with Dyrk1A ADPGlo; ADP-Glo luciferase artifact assay, no Dyrk1A, luminescence; AC50, µM (doses to about 12 µM); 1,300 tested, under 10 active; AID 588348;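 active = fitted half-maximal dose AC50 no more than ten times the top valid tested dose, with luminescence dropping as dose rises; inconclusive = poor fit, or flat fit with 30 to 70% inhibition; inactive = the rest, signal increases included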
# SMARCA2 conf: SMARCA2 activation, confirmation screen | shares compounds with SMARCA2 act | MG213 cells, MMTV-luciferase with dexamethasone, luminescence, overnight; MG213 cells expressing E1A, Rb sequestered; DMSO wells 0%, reference activator 100% | activation, % at 9.1 µM | 30% of 3,500 active;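 active = activation above its plate's cutoff, the mean activation of tested wells plus 3 SD, cut at about 7.9% in these data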
# GAL4-VP16 Luc: GAL4-VP16 reporter activation counter-screen; shares compounds with SMARCA2 act; activation, % at 9.1 µM; HEK293 GAL4-VP16 pG5luc reporter, luciferase luminescence; scaled: DMSO wells 0%, SAHA wells 100%; 41% of 3,500 active; AID 686939;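 active = activation above the solvent-only control well mean plus 3 SD, averaged across control plates, cut at about 5.2% in these data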
# A number is an active result; – = inactive; ? = inconclusive; · = no result shown. Hits are enriched below; roughly 3.2% of the tested compounds scored in any of these assays.
SMILES,Rtt109 HAT inh,dFosB act,CDK5 inh,esBAF inh,Dyrk1A ADPGlo,SMARCA2 act,ADP-Glo artifact,others
CCOC(=O)C1=C(C)N=c2sc(=Cc3ccc(OCC(=O)O)cc3)c(=O)n2C1c1ccc(Cl)cc1 (configuration not stated),·,·,·,–,·,–,·,
C[C@@H]1CN([C@H](C)CO)C(=O)c2cc(NS(=O)(=O)c3ccc(Cl)cc3)ccc2O[C@@H](C)CCCCO[C@@H]1CN(C)C(=O)Cc1ccccc1,·,·,·,–,·,·,·,
O=C(CC(SCCO)c1ccc2c(c1)OCO2)c1ccco1 (configuration not stated),–,–,–,–,84,–,–,
CCN(CC)CCCNc1ccc2ncn3c4ccc(O)cc4c(=O)c1c23,–,37.9,–,·,86.8,8.1,–,SMARCA2 conf=34.2;GAL4-VP16 Luc=–
CCCNC(=O)[C@@H]1[C@@H](CO)[C@@H]2Cn3c(cccc3=O)[C@H]1N2S(=O)(=O)c1ccccc1F,·,·,·,–,·,·,·,
COC(=O)c1nn(-c2ccc3c(c2)OCO3)cc1O,–,–,–,·,68.6,9.0,–,SMARCA2 conf=13.2;GAL4-VP16 Luc=11.0
O=S(=O)(c1ccc2[nH]c3c(c2c1)CCCC3)N1CCCCC1,–,–,–,–,–,–,·,
CO[C@@H](CN(C)S(=O)(=O)c1cccc(Cl)c1)[C@H](C)CN([C@@H](C)CO)S(=O)(=O)c1cccc(Cl)c1,·,·,·,–,·,·,·,
Cn1c2ccccc2c(=O)c2ccc(C#CC3(N)CCCCC3)cc21,–,–,–,–,58.4,19.0,–,SMARCA2 conf=43.8;GAL4-VP16 Luc=19.2
CCCN1[C@@H]2c3ccc(/C=C/c4ccccc4)c(=O)n3C[C@@H]2[C@@H](CO)[C@@H]1C(=O)NCC,·,·,·,–,·,·,·,
C[C@H](CO)N1C[C@H](C)[C@H](CN(C)Cc2ccc3c(c2)OCO3)Oc2ccc(NS(=O)(=O)c3cn(C)cn3)cc2CC1=O,·,·,·,–,·,·,·,
COc1ccc(C(=O)NCCN2CCCC2)cc1,–,–,–,–,–,–,·,
COc1ccc(CNC(=O)CNC(=O)N2CC(=O)Nc3ccccc32)cc1,–,–,–,–,–,–,·,
C[C@@H]1CN([C@H](C)CO)C(=O)Cc2cc(NC(=O)c3ccncc3)ccc2O[C@@H]1CN(C)Cc1ccc(Cl)c(Cl)c1,·,·,·,–,·,·,·,
COc1ccc(CN(C)C[C@H]2OCCCC[C@@H](C)Oc3ccc(NC(=O)NC4CCCCC4)cc3C(=O)N([C@H](C)CO)C[C@H]2C)cc1,·,·,·,–,·,·,·,
CC(=O)Oc1ccc2c(c1)O/C(=C\c1ccncc1)C2=O,–,–,–,·,·,·,·,
N=c1oc2cc(O)ccc2cc1C(=O)Nc1ccc(F)cc1,–,–,–,–,53.3,10.6,–,SMARCA2 conf=–;GAL4-VP16 Luc=6.7
Nc1nc(CN2CCCCCC2)nc(Nc2ccccc2)n1,–,–,·,·,–,–,·,
Cc1cc(C(=O)Nc2cccc3c2O[C@H](CN(C)C(=O)Nc2ccc4c(c2)OCO4)[C@H](C)CN([C@H](C)CO)C3=O)n(C)n1,·,·,·,–,·,·,·,
CN(C)CCNC(=O)c1cc2c(s1)-c1ccccc1OC2,–,–,–,–,68,–,–,
O=C1/C(=C/c2ccc(O)c(O)c2)Oc2cc(O)ccc21,–,–,–,–,68.4,–,–,
Nc1c(Cl)c(Cl)nc(C(=O)N/N=C/c2ccco2)c1Cl,–,–,–,–,–,–,·,
CCCCn1cnc2c(cnn2-c2ccc(F)cc2)c1=O,–,–,–,·,–,–,·,
CN(C)/C=N/c1nc(-c2ccc3c(c2)OCO3)cs1,·,–,–,–,76.8,–,–,
C[C@H]1CN([C@@H](C)CO)S(=O)(=O)c2ccc(-c3cncnc3)cc2O[C@H]1CN(C)C(=O)Cc1ccccc1,·,·,·,–,·,·,·,
SMILES,Rtt109 HAT inh,dFosB act,CDK5 inh,esBAF inh,Dyrk1A ADPGlo,SMARCA2 act,ADP-Glo artifact,others
COc1cccc(NC(=O)Nc2ccc3c(c2)N(C)C(=O)CS3)c1,–,–,–,–,50,–,–,
O=C1NC(=S)S/C1=C/c1ccc(OC(=O)c2ccco2)cc1,–,–,–,–,71,–,–,
CCN(CC)c1c([N+](=O)[O-])c(=O)sc2ccccc12,–,–,–,·,53,–,–,
COc1cccc(-c2noc(N)c2C#N)c1,–,–,–,·,63.4,–,–,
O=C(NN1C(=O)/C(=C/c2ccc(O)c([N+](=O)[O-])c2)SC1=S)c1ccccc1Cl,–,–,–,·,74,–,–,
Cc1noc(C)c1NC(=O)N(C)C[C@@H]1OCCCC[C@H](C)Oc2ccc(NC(=O)Cc3ccccc3)cc2C(=O)N([C@@H](C)CO)C[C@H]1C,·,·,·,–,·,·,·,
C=CCOc1ccc(/C=C2\SC(=Nc3cccnc3)NC2=O)cc1,–,–,–,–,61,–,–,
C[C@@H](NC(=O)C[C@H]1CC[C@H](NC(=O)Cc2ccccn2)[C@@H](CO)O1)c1ccccc1,·,·,·,–,·,·,·,
O=c1oc(-c2ccc(O)c(O)c2)cc2cc(O)cc(O)c12,–,–,–,–,73.2,11.0,–,SMARCA2 conf=12.0;GAL4-VP16 Luc=8.3
COc1ccc(NC(=O)Nc2ccccc2SC)cc1,–,–,–,–,–,–,·,
O=C(O)c1cc(N/N=C/c2c(O)ccc3ccccc23)ccc1Cl,–,–,–,?,73,–,–,
COc1cc(/C=C2\Oc3cc(O)ccc3C2=O)ccc1O,–,–,–,45.5,92.5,10.2,–,SMARCA2 conf=17.5;GAL4-VP16 Luc=10.4
CO[C@H]1CC[C@@H]2CCN(C)C(=O)C[C@@H](c3ccccc3)CN(C)C(=O)c3cccc(C#N)c3OC[C@@H]1O2,·,·,·,–,·,·,·,
CO[C@@H]1CN(C)C(=O)c2ccc(NS(C)(=O)=O)cc2OC[C@@H](C)N(C(=O)C2CCCC2)C[C@H]1C,·,·,·,–,·,·,·,
O=C1OCC/C1=C\c1ccc(O)cc1,–,–,–,–,91.6,–,–,
Cc1ccc(C(=O)OCC(=O)Nc2ccccc2Cl)c(O)c1,–,–,–,·,–,–,·,

# Source: PubChem (several laboratories)
